Results filed as inconclusive are left out. A call without a number means that no potency is given here. The source made the active and inactive calls. Unless noted, calls follow the shape of the dose curve; as a rule, active = well fitted curve in the direction sought with a large enough effect; inconclusive = small, poorly fitted or top-dose-only effect, or another doubt; inactive = no such curve, though single readings can be large; an effect the other way counts as inactive or inconclusive. Numbered stars: 1 amine (or outer) side, 2 acyl side, 3 side chain; on linkers, the order of the positions; unused ones are H or OH. Bridge positions count the residues as written; N and C are the ends. Square brackets hold non-standard residues; d marks the D form. Peptide text beside a SMILES is read from it. I, II: the chains in the order shown. Actinocin(9to1) = Cc1c2oc3c(C)ccc(C(=O)[*:1])c3nc-2c(C(=O)[*:2])c(N)c1=O; NMeV = CN[C@H](C(=O)O)C(C)C; Sar = CNCC(=O)O
Test system: not listed separately
Assay: Primary qHTS for Vero E6 cytotoxicity: counterscreen for inhibitors of SARS-S pseudo-typed particle cell entry (AID 1479150; calls by dose curve)
Settings: cell viability; series mostly up to 57.1 µM

| SMILES | Potency |
| --- | --- |
| Cc1c2oc3c(C)ccc(C(=O)N[C@@H]4C(=O)N[C@H](C(C)C)C(=O)N5CCC[C@H]5C(=O)N(C)CC(=O)N(C)[C@@H](C(C)C)C(=O)O[C@@H]4C)c3nc-2c(C(=O)N[C@@H]2C(=O)N[C@H](C(C)C)C(=O)N3CCC[C@H]3C(=O)N(C)CC(=O)N(C)[C@@H](C(C)C)C(=O)O[C@@H]2C)c(N)c1=O (I: T[dV]P[Sar][NMeV] / II: T[dV]P[Sar][NMeV]; ester I:1-I:C, II:1-II:C; linker I:N-II:N via Actinocin(9to1)) | inactive |
| OCCN1CCN(CCCN2c3ccccc3Sc3ccc(C(F)(F)F)cc32)CC1 | inactive |
| O=C(CCCN1CCC(O)(c2ccc(Cl)cc2)CC1)c1ccc(F)cc1 | inactive |

Test system: not listed separately
Assay: Primary qHTS for inhibitors of La Crosse Virus (LACV) - induced cell death in SH-SY5Y cells (AID 1508616);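 also: top concentration of the series differs between compounds; higher means more rescue of cells from virus-induced death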
Settings: SH-SY5Y LACV cytopathicity rescue, ATP luminescence, 6 d; series mostly up to 4.29 µM
Method in brief: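 Cytopathicity rescue screen: compounds pinned onto SH-SY5Y cells, which are then infected with LACV (MOI 0.01) and held 6 days at 37C. Percent activity is scaled between infected DMSO control and uninfected DMSO control.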

| SMILES | Potency |
| --- | --- |
| CC[N+](CC)(CC)CC | inactive |
| NCCc1cc(O)c(O)cc1O | inactive |
| Fc1ccc(C(OCCN2CCN(CCCc3ccccc3)CC2)c2ccc(F)cc2)cc1 | inactive |
| COC[C@@H](NC(C)=O)C(=O)NCc1ccccc1 | inactive |
| CC(C)CC(N(C)C)C1(c2ccc(Cl)cc2)CCC1 (centres undefined) | inactive |
| CC(=O)[C@H]1CC[C@H]2[C@@H]3CC[C@H]4C[C@](C)(O)CC[C@]4(C)[C@H]3CC[C@]12C | inactive |
| C[C@]12C/C(=C/O)C(=O)C[C@@H]1CC[C@@H]1[C@@H]2CC[C@@]2(C)[C@H]1CC[C@]2(C)O | inactive |
| NN=C(N)N | inactive |
| O=C(NC(O)C(Cl)(Cl)Cl)NC(O)C(Cl)(Cl)Cl (centres undefined) | inactive |
| CN1C[C@H](CNC(=O)OCc2ccccc2)C[C@@H]2c3cccc4c3c(cn4C)C[C@H]21 | inactive |
| c1ccc(C2CC2)c(OCC2=NCCN2)c1 | inactive |
| N#CC(C#N)=Cc1ccc(O)c(O)c1 | inactive |
| COc1ccccc1N1CCNCC1 | inactive |
| CCCN1CCC[C@@H]2Cc3[nH]ncc3C[C@H]21 | inactive |
| CN(C)CCc1ccc(O)cc1 | inactive |
| O=C(O)c1ccc2[nH]cc(CCCCN3CC=C(c4ccccc4)CC3)c2c1 | inactive |
| COC[C@H]1OC(=O)c2coc3c2[C@@]1(C)C1=C(C3=O)C2CCC(=O)[C@@]2(C)C[C@H]1OC(C)=O (some centres undefined) | inactive |

| SMILES | Potency |
| --- | --- |
| C#CCOC(C(=O)OCCN(C)C)(c1ccccc1)c1ccccc1 | inactive |
| CCN(CC)CCOC(=O)C(O)(c1ccccc1)c1ccccc1 | inactive |
| Cc1ccc(S(=O)(=O)N[C@@H](CCCCN)C(=O)CCl)cc1 | inactive |
| CC1OC(C)OC(C)O1 (centres undefined) | inactive |
| Clc1cccc(N2CCNCC2)c1 | inactive |
| CCN(C(C)=O)c1cccc(-c2ccnc3c(C#N)cnn23)c1 | inactive |
| CC(C)=CCOc1c2occc2cc2ccc(=O)oc12 | inactive |
| O=C1NCN(c2ccccc2)C12CCN(CC1COc3ccccc3O1)CC2 (centres undefined) | inactive |
| CNCC(O)c1ccc(O)cc1 (centres undefined) | inactive |
| CC(=O)[C@H]1CC[C@H]2[C@@H]3CC[C@H]4C[C@H](O)CC[C@]4(C)[C@H]3C(=O)C[C@]12C | inactive |
| CCC1(C2=NCCN2)Cc2ccccc2O1 (centres undefined) | inactive |
| c1ccc2c(c1)OCC(C1=NCCN1)O2 (centres undefined) | inactive |
| NP(N)(=O)NC(=O)c1ccc(F)cc1 | inactive |
| Cc1ccc2c(c1)C1CN(C)CCC1N2 (centres undefined) | inactive |
| CC(O)(CS(=O)(=O)c1ccc(F)cc1)C(=O)Nc1ccc(C#N)c(C(F)(F)F)c1 (centres undefined) | inactive |
| Cc1cccc(C)c1NC(=O)CN1CCCC1=O | inactive |

Molecular target: Calcium and integrin-binding protein 1 (Homo sapiens) (UniProt Q99828)
Assay: Validation qHTS for Identification of Calcium Integrin Binding protein 1 (CIB1) Competitor (AID 1508618); also: potency is read from the fitted curve at half-maximal effect
Settings: CIB1-GST / FITC-alphaIIb peptide fluorescence polarization; series mostly up to 114 µM
Method in brief: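 CIB1-GST (1 uM final) in 5 mM HEPES pH 7.4, 125 mM NaCl, 5 mM CaCl2, 0.01% Tween20 was preincubated 15 min at room temperature with compound (up to 114 uM), then FITC-alphaIIb peptide (100 nM) added for 15 min; fluorescence polarization read.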

Calcium and integrin-binding protein 1 (Homo sapiens), sequence (Q99828 whole entry, looked up): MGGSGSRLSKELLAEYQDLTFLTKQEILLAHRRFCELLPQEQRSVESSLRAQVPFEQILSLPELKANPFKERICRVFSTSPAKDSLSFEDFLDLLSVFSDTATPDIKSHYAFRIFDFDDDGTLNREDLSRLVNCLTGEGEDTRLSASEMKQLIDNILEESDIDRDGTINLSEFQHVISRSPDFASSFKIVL

| SMILES | Potency |
| --- | --- |
| Fc1ccc(C(OCCN2CCN(CCCc3ccccc3)CC2)c2ccc(F)cc2)cc1 | inactive |
| CC(=O)[C@H]1CC[C@H]2[C@@H]3CC[C@H]4C[C@](C)(O)CC[C@]4(C)[C@H]3CC[C@]12C | inactive |
| NN=C(N)N | inactive |
| CN1C[C@H](CNC(=O)OCc2ccccc2)C[C@@H]2c3cccc4c3c(cn4C)C[C@H]21 | 44.7 µM (active) |
| c1ccc(C2CC2)c(OCC2=NCCN2)c1 | inactive |
| N#CC(C#N)=Cc1ccc(O)c(O)c1 | inactive |
| COc1ccccc1N1CCNCC1 | inactive |
| CCCN1CCC[C@@H]2Cc3[nH]ncc3C[C@H]21 | inactive |
| COC[C@H]1OC(=O)c2coc3c2[C@@]1(C)C1=C(C3=O)C2CCC(=O)[C@@]2(C)C[C@H]1OC(C)=O (some centres undefined) | inactive |
| Cc1ccc(S(=O)(=O)N[C@@H](CCCCN)C(=O)CCl)cc1 | inactive |
| CC(C)=CCOc1c2occc2cc2ccc(=O)oc12 | inactive |
| O=C1NCN(c2ccccc2)C12CCN(CC1COc3ccccc3O1)CC2 (centres undefined) | inactive |
| CNCC(O)c1ccc(O)cc1 (centres undefined) | inactive |
| CC(=O)[C@H]1CC[C@H]2[C@@H]3CC[C@H]4C[C@H](O)CC[C@]4(C)[C@H]3C(=O)C[C@]12C | inactive |
| CCC1(C2=NCCN2)Cc2ccccc2O1 (centres undefined) | inactive |
| c1ccc2c(c1)OCC(C1=NCCN1)O2 (centres undefined) | inactive |
| CC(O)(CS(=O)(=O)c1ccc(F)cc1)C(=O)Nc1ccc(C#N)c(C(F)(F)F)c1 (centres undefined) | inactive |
| Cc1cccc(C)c1NC(=O)CN1CCCC1=O | inactive |
